PMC5540273 (PLoS ONE, 2017)

These compounds were tested on T1, MEK5.
T1 construct: gene MAP2K5
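Further: kd values determined as follow-up on hits from a single-replicate KINOMEscan panel screen.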

Question: How did the Kd turn out when `COc1ccc(Nc2nccc(-c3cccc(NC(=O)c4cc5cc(F)ccc5[nH]4)c3)n2)cc1` [GSK1229782] was run?
Answer: The Kd was 200 nM.

Question: For `COc1cccc(NC(=O)NC2CCN(c3ccnc(Nc4ccc(F)cc4)n3)C2)c1` (stereo not shown) [GSK1379721], which Kd is on record?
Answer: The Kd was 500 nM.

Question: `Cn1cncc1-c1ccc2ncnc(Nc3ccc(OCc4ccccc4)cc3)c2c1` [GW320571] was tested. Which Kd did it give?
Answer: The Kd was 450 nM.

Question: For `Cc1ccc(C(=O)Nc2ccc(Nc3ccnc4cc(-c5ccccn5)ccc34)cc2O)cc1.Cl` [GW440146], which Kd is on record?
Answer: The Kd was 4.7 nM.

Question: `COc1ccc(CNC(=O)NC2CCN(c3ccnc(Nc4cc(OC)c(OC)c(OC)c4)n3)C2)cc1` (stereo not shown) [GSK1379748] was tested. Which Kd did it give?
Answer: The Kd was 95 nM.

Question: For `COc1cc2ncn(-c3cc(OCC4CCCO4)c(C(N)=O)s3)c2cc1OC` (stereo not shown) [GSK204607], which Kd is on record?
Answer: The Kd was 81 nM.

Question: Which Kd does the source give for `COc1cc2ncnc(Nc3ccc4nc(-c5ccccc5)[nH]c4c3)c2cc1OC.Cl` [GW282450] here?
Answer: Its Kd is 670 nM.

Question: How did the Kd turn out when `Cl.O=C(Nc1cccc(-c2nn3ncccc3c2-c2ccnc(Nc3cccnc3)n2)c1)c1c(F)cccc1F` [GSK312879] was run?
Answer: The Kd was 230 nM.

Question: How did the Kd turn out when `Fc1cc(Cl)ccc1Nc1ccnc2cc(-c3ccc(CN4CCCCC4)o3)ccc12` [GW560116] was run?
Answer: The Kd was 890 nM.

Question: `CC(C)(C)c1ccc(C(=O)Nc2cn3cc(-c4cccnc4)ccc3n2)cc1` was tested. Which Kd did it give?
Answer: Its Kd is 190 nM.

Question: For `Cl.NC(=O)c1cccc(Nc2nccc(Nc3ccc(Oc4cccc(Cl)c4)c(Cl)c3)n2)c1` [GW659008], which Kd is on record?
Answer: The Kd was 34 nM.

Question: For `COc1cc2nccc(Nc3ccc(NC(=O)c4ccc(C)cc4)c(O)c3)c2cc1OC.Cl` [GW440132], which Kd is on record?
Answer: The Kd was 8.7 nM.

Question: `COc1cc(Nc2nccc(N3CCC(NC(=O)Nc4cc(C)ccc4C)C3)n2)cc(OC)c1OC` (stereo not shown) [GSK1379762] was tested. Which Kd did it give?
Answer: The Kd was 53 nM.
